# Reference: PubChem BioAssay AID488890 (Southern Research Specialized Biocontainment Screening …, 2010)
# Among all 320,000 compounds or so, about 1,300 (0.41%) were called active. About 3% were inconclusive and are not listed. How the calls were made is not given here. Only a sample is shown. Entries with a potency or affinity are not part of this list.
# Experiment: growth inhibition of non-replicating M. tuberculosis (AID 488890);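 further: plate controls were DMSO cells for no effect and high antibiotic wells for full effect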
# Conditions: Mycobacterium tuberculosis non-replicating, at 25 µM, stronger effect = higher value
row,SMILES,inhibition [%]
1,N#Cc1ccccc1Cn1c(=O)n(CCC(=O)NCc2ccco2)c(=O)c2ccccc21,0.99
2,CCC1(CC)C(=O)NN(c2ccccc2)C1=O,-21.9
3,O=C(CCNC(=O)Cn1ccc2ccccc2c1=O)NCCN1CCc2ccccc2C1,19.7
4,O=C(C1=NN[C@@H]2C(=O)N(c3cccc(C(F)(F)F)c3)C(=O)[C@H]12)c1ccc2ccccc2n1,-0.67
5,COc1ccc(C(O)(C2CCCCC2)C(CN2CCCC2)c2ccccc2)cc1 (centres undefined),47
6,COc1ccc(C(=O)C(c2ccccc2)N2CCOCC2)cc1 (centres undefined),18.6
7,COc1ccc(C2C(C(=O)N3CCN(c4ccccc4)CC3)c3ccccc3C(=O)N2C)cc1 (centres undefined),16.5
8,Cc1ccc(S(=O)(=O)N2CCCCC2C(=O)Nc2ccc(N(C)C)cc2)cc1 (centres undefined),20
9,Cc1cc(Nc2ccccc2)n(-c2ccccc2)n1,6.71
10,Cc1cc(NC(=O)c2c(F)cccc2F)n(-c2nc3ccccc3[nH]2)n1,76.6
11,Cc1cc(NC(=O)c2ccccc2)n(-c2nc3ccccc3[nH]2)n1,49.6
12,Cc1cc(Nc2ccccc2)n(-c2ccc(Br)cc2)n1,66.6
13,Cc1cc(NC(=O)c2cccs2)n(-c2nc3ccccc3[nH]2)n1,76.4
14,Cc1cc(NC(=O)c2ccc(F)cc2F)n(-c2nc3ccccc3[nH]2)n1,14.7
15,COc1cccc(OC)c1C(=O)Nc1cc(C)nn1-c1nc2ccccc2[nH]1,20.1
16,CCOC(=O)C(=O)Nc1cc(C)nn1-c1nc2ccccc2[nH]1,73.2
17,Cc1ccsc1C(=O)N1CCC(N2CCC(C(=O)NCC3CCCO3)CC2)CC1 (centres undefined),1.59
18,C[C@H](NC(=O)[C@@H]1CSC2c3ccccc3C(=O)N21)C(=O)NC1CCCC1 (some centres undefined),-7.65
19,CCc1ccc(OCC(=O)O/N=C(\N)c2ccncc2)cc1,35.7
20,COc1ccc(N2CCN(CC(O)COCc3ccccc3)CC2)cc1 (centres undefined),-6.85
21,Cc1cc(Nc2nc3ccccc3[nH]c2=O)n(-c2ccccc2)n1,3.53
22,Cc1cc(NC(=O)CC#N)n(-c2nc3ccccc3[nH]2)n1,-8.39
23,Cc1cc(F)ccc1NC(=O)c1cc(S(=O)(=O)N2CCCC2)cn1C,-14.1

row,SMILES,inhibition [%]
1,O=[N+]([O-])c1ccc(-c2nc(-c3ccncc3)no2)cc1,-0.83
2,O=[N+]([O-])c1cccc(-c2nc(-c3ccncc3)no2)c1,1.9
3,COc1ccc(Oc2cccc(Cl)c2CNC(=O)c2ccccc2C(=O)O)cc1,22.3
4,CC1=Nc2ccccc2/C1=C/c1sc(=O)n(CC(=O)N2CCCC2)c1O,24
5,CC1=Nc2ccccc2/C1=C/c1c(O)n(C)c(=O)[nH]c1=O,3.78
6,COc1ccc(NC(=O)CN(C)C(=O)c2ccccc2Sc2ncnc3sc(C)c(C)c23)cc1,19.2
7,CC(C)(C)C(=O)CN1C(=O)NC(c2ccccc2)(c2ccccc2)C1=O,0.55
8,CCCCCOC(=O)C1=C(C)Nc2ncnn2C1c1cccs1 (centres undefined),21.8
9,COc1ccc(CNC(=O)[C@H](C)NC(=O)[C@@H]2Cc3ccccc3CN2)cc1,1.37
10,CCNC(=O)NC(=O)C(C)OC(=O)CCCc1nc2ccccc2s1 (centres undefined),65.1
11,CC(OC(=O)CCCSc1nc2ccccc2s1)C(=O)NC(N)=O (centres undefined),68.6
12,Cc1c(Cl)cccc1NC(=O)CSc1nncn1-c1cccnc1,2.49
13,O=c1nc(-c2ccccc2)c2ccccc2[nH]1,-10.3
14,O=c1cc(-c2ccccc2)[nH]c2ccccc12,14.9
15,CC(C)CN(C(=O)Cn1nnc(-c2ccc(F)cc2)n1)C1CCS(=O)(=O)C1 (centres undefined),2.71
16,CCOC(=O)c1cc(-c2cccc([N+](=O)[O-])c2)n[nH]1,-6.3
17,CCOC(=O)c1c(-c2cccc([N+](=O)[O-])c2)csc1N,39.4
18,COc1cccc(C(=O)Nc2ccc(-n3nncc3C(C)(C)C)cc2)c1,9.74
19,COc1cccc(Oc2nnnn2-c2ccccc2)c1,6.02
20,COc1cccc(-n2nnnc2SCC(=O)NC2CCCC2)c1,7.16
21,C=C(C(=O)Oc1ccccc1C(C)(C)C)c1ccccc1,36.4
22,COC(=O)c1ccc2c(=O)n(CCCCCC(=O)O)c(=O)[nH]c2c1,-11.8
23,CC(NC(=O)COC(=O)c1ccccc1F)C1CC2CCC1C2 (centres undefined),71

row,SMILES,inhibition [%]
1,CC(NC(=O)c1cccc(S(=O)(=O)N(C)C)c1)C1CC2CCC1C2 (centres undefined),-2.47
2,CC(NC(=O)CCC(=O)c1ccc(F)cc1)C1CC2CCC1C2 (centres undefined),11.8
3,CC(NC(=O)c1ccc(F)cc1F)C1CC2CCC1C2 (centres undefined),77.7
4,O=C(C1CCCN(S(=O)(=O)c2cccc3nsnc23)C1)N1CCN(c2ccccn2)CC1 (centres undefined),16.4
5,CCCCN(C(=O)NCCCCCCNC(=O)N(CCCC)C1CCS(=O)(=O)C1)C1CCS(=O)(=O)C1 (centres undefined),-10.6
6,COc1ccc(CC(=O)OCc2nnc(-c3ccccc3)o2)cc1,66.7
7,COc1cccc(C(Nc2ccccn2)c2oc(CO)cc(=O)c2O)c1 (centres undefined),8.94
8,O=C(COc1ccccc1)Nc1cccc(-c2nnc(-c3ccccc3)o2)c1,15.8
9,CC(C)CNC(=O)c1cccc(NC(=O)COc2cccc([N+](=O)[O-])c2)c1,16.2
10,CC(=O)c1cccc(NC(=O)COc2ccccc2)c1,54.2
11,CCOC(=O)c1cccc(NC(=O)COc2ccc([N+](=O)[O-])cc2)c1,73.8
12,CNC(=O)CO/N=C/c1ccc(N(C)C)cc1,3.3
13,CC(=O)Nc1cccc(OCC(=O)Nc2ccc(F)cc2)c1,-6.82
14,O=C(COc1ccc(CO)cc1)Nc1ccc(F)cc1,-2.12
15,CC(=O)Nc1ccc(/C=N/OCC(=O)Nc2ccc(C)cc2)cc1,31.8
16,Cn1c(N)c(C(=O)COC(=O)Cc2ccc(Br)cc2)c(=O)n(C)c1=O,3.86
17,O=C(Cc1ccc(F)cc1)N1CCC(CC2CC(c3cccc(Br)c3)=NO2)(C(=O)NCC2CCCCC2)CC1 (centres undefined),37
18,COc1ccc(-n2c(C)c(C)c3c(NCCCO)ncnc32)cc1,-0.92
19,COc1ccc(-n2c(CN3CCN(C)CC3)nc3ccc([N+](=O)[O-])cc3c2=O)c(OC)c1,1.89
20,COc1ccc(C(=O)CC(=O)C(=O)Nc2c(C)cccc2C)cc1,78.4
21,O=C(C1CCN(S(=O)(=O)c2ccc(Br)cc2)CC1)N1CCOCC1,-10.1
22,COC(=O)c1ccc(C)c(NC(=O)Cc2ccc([N+](=O)[O-])cc2)c1,21.2
23,COc1ccc(S(=O)(=O)N2CCC(C(=O)NCCOc3ccccc3F)CC2)cc1OC,24.4
